A number with no mark means an inactive call. No rule for the calls is given here.
system: not listed separately; test: Cy5 fluorescence quenching or enhancement artefacts, artefact control for HCV NS3 helicase inhibitor project, biochemical, LOPAC1280 (AID 687037); conditions: Cy5-DNA-NS3h complex fluorescence interference counterscreen

| Structure (SMILES) | fluorescence ratio (interference) |
| --- | --- |
| COc1cc(SC)ccc1C(=O)N1CCC(Cc2ccccc2)CC1 | 1 |
| Oc1cc(O)cc(/C=C/c2ccc(O)c(O)c2)c1 | 0.9 |
| O=Nc1c(-c2c(O)[nH]c3ccccc23)[nH]c2ccccc12 | 1 |
| Cc1cccc(C#Cc2ccccc2)n1 | 1 |
| CC(C)N(CCC(=O)c1ccc2ccccc2c1)Cc1ccccc1 | 0.9 |
| COc1cc2c(cc1O)CC[C@@H]1[C@@H]2CC[C@]2(C)[C@@H](O)CC[C@@H]12 | 1 |
| N#C/C(=C\c1ccc(O)c(O)c1)C(=O)NCc1ccccc1 | 1 |
| CCOC(=O)C(C)Oc1cccc2c(=O)n(CC(=O)Nc3ccc4c(c3)OCCO4)ccc12 (stereo not drawn) | 1 |
| O=c1cc(N2CCOCC2)oc2c(-c3ccccc3)cccc12 | 1 |
| Oc1ccc(-c2nc(-c3ccc(F)cc3)c(-c3ccncc3)[nH]2)cc1 | 0.9 |
| Cc1ccc(S(=O)(=O)/C=C/C#N)cc1 | 1 |
| CC(C)(Sc1ccc(CCN(CCCCC2CCCCC2)C(=O)NC2CCCCC2)cc1)C(=O)O | 1 |
| O=C1c2ccccc2-c2n[nH]c3cccc1c23 | 1 |

system: Aerobactin synthetase IucA (Klebsiella pneumoniae); test: IucA aerobactin synthetase inhibitors, biochemical, Tocris library, absorbance (AID 1345561); conditions: purified IucA enzyme assay, absorbance (OD) read-out; stronger effect = lower value;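 tested at 8 µM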;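 also: 100% = enzyme without compound and 0% = no enzyme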

| Structure (SMILES) | remaining activity [%] |
| --- | --- |
| O=C(/C=C/c1c(C(=O)O)[nH]c2cc(Cl)cc(Cl)c12)Nc1ccccc1 | 87.2 |
| C[C@H](NC(=O)c1sccc1OCc1ccc(Cl)cc1)c1ccccc1 | 124 |
| CNC(=O)[C@H]1O[C@@H](n2cnc3c(NCc4cccc(I)c4)nc(Cl)nc32)[C@H](O)[C@@H]1O | 96.8 |
| COc1cc(SC)ccc1C(=O)N1CCC(Cc2ccccc2)CC1 | 78.3 |
| N#C/C(=C(/N)Sc1ccc(N)cc1)c1ccccc1C(F)(F)F | 113 |
| COc1ccc(-c2oc3cc(OC)ccc3c2C(=O)c2ccc(C#N)cc2)cc1 | 104 |
| Oc1cc(O)cc(/C=C/c2ccc(O)c(O)c2)c1 | 112 |
| O=Nc1c(-c2c(O)[nH]c3ccccc23)[nH]c2ccccc12 | 116 |
| CN(CCOc1ccc(-c2ccc3c(c2)OCO3)cc1C(C)(C)C)CC(=O)O | 102 |
| N#CC(=C(/N)Sc1ccccc1N)/C(C#N)=C(\N)Sc1ccccc1N | 92.9 |
| FC(F)(F)c1ccc(/C=C/c2nc(COc3ccc(CCCCn4ccnn4)cc3)co2)cc1 | 112 |
| C=CCc1cccc(/C=N/NC(=O)CN2CCN(Cc3ccccc3)CC2)c1O | 83.1 |
| C[C@@H](N)C1CCC(C(=O)Nc2ccncc2)CC1 (stereo partly drawn) | 114 |
| Cc1cccc(C#Cc2ccccc2)n1 | 102 |
| Nc1nccc(-c2ccc3noc(-c4ccc(Cl)cc4)c3c2)n1 | 127 |
| Nc1ncnc2c1ncn2[C@@H]1O[C@H](CO)C[C@H]1O | 110 |
| NC(=O)c1ccc(-c2nc(-c3ccc4c(c3)OCCO4)c(-c3ccccn3)[nH]2)cc1 | 105 |
| CC(C)N(CCC(=O)c1ccc2ccccc2c1)Cc1ccccc1 | 113 |
| COc1ccc(Nc2nccc(NCCO)n2)cc1 | 124 |
| CC(C)(C)/[N+]([O-])=C/c1ccc(S(=O)(=O)O)cc1S(=O)(=O)O | 104 |

| Structure (SMILES) | remaining activity [%] |
| --- | --- |
| CC(C)c1onc(-c2c(Cl)cccc2Cl)c1COc1ccc(/C=C/c2cccc(C(=O)O)c2)c(Cl)c1 | 99.1 |
| COc1cc2c(cc1O)CC[C@@H]1[C@@H]2CC[C@]2(C)[C@@H](O)CC[C@@H]12 | 112 |
| Cc1ccccc1C(=O)c1ccc(Nc2ccc(Br)cc2N)cc1Cl | 120 |
| N#C/C(=C\c1ccc(O)c(O)c1)C(=O)NCc1ccccc1 | 113 |
| CCOC(=O)C(C)Oc1cccc2c(=O)n(CC(=O)Nc3ccc4c(c3)OCCO4)ccc12 (stereo not drawn) | 96.6 |
| CC(C)C[C@@H](C(=O)N[C@H](C(=O)OC1CCCC1)c1ccccc1)[C@H](O)C(=O)NO | 125 |
| O=c1ncccn1[C@@H]1O[C@H](CO)[C@@H](O)[C@H]1O | 115 |
| Clc1ccc(-c2nc3sccn3c2/C=N/OCc2ccc(Cl)c(Cl)c2)cc1 | 112 |
| O=c1cc(N2CCOCC2)oc2c(-c3ccccc3)cccc12 | 118 |
| O=S(=O)(NCCNC/C=C/c1ccc(Br)cc1)c1cccc2cnccc12 | 114 |
| Oc1ccc(Nc2nc(-c3ccc(Cl)cc3)cs2)cc1 | 89 |
| CCCC[C@@H](C=O)NC(=O)[C@H](CC(C)C)NC(=O)OCc1ccccc1 | 86.3 |
| Oc1ccc(-c2nc(-c3ccc(F)cc3)c(-c3ccncc3)[nH]2)cc1 | 114 |
| O=C(c1ccc(Nc2nccc(-c3cc4ccccc4s3)n2)cc1)N1CCC(N2CCCC2)CC1 | 98.9 |
| Cc1ccc(S(=O)(=O)/C=C/C#N)cc1 | 118 |
| CC(C)(Sc1ccc(CCN(CCCCC2CCCCC2)C(=O)NC2CCCCC2)cc1)C(=O)O | 122 |
| C[C@H](NC(=O)Cc1cc(F)cc(F)c1)C(=O)N[C@H](C(=O)OC(C)(C)C)c1ccccc1 | 99.3 |
| Cc1ccc(NC(=O)c2cccc(N(C)C)c2)cc1NC(=O)c1ccc(O)cc1 | 115 |
| O=C(O)Cc1cccc(OCCCN(Cc2cccc(C(F)(F)F)c2Cl)CC(c2ccccc2)c2ccccc2)c1 | 110 |
| O=C1c2ccccc2-c2n[nH]c3cccc1c23 | 103 |

Source: PubChem BioAssay
